SMILES strings stand for the structures. In all, about 69,000 compounds went through this assay and about 8,600 (12%) showed an effect of 50% or more. What follows is part of a selection rich in strong results, with near analogues and random picks from the rest.

The experiment has as its system Plasmodium berghei. As to the kind of experiment: Screen against P. berghei liver stage (PbLuc), transformed with Luciferase, at 10uM. In kind it is functional, HepG2. The note with it: tested at 10 uM.
Take `Cc1cc(CNCC2CNc3ccnn3C2)no1` (centres undefined): the INHIBITION was determined as 31%.
For the compound `Cc1noc([C@@H]2C[C@H](NC(=O)NC(C)C)CN2C)n1`, the INHIBITION is given as 50.2%.
On to `CN(C)c1ccc(-c2cc(C(=O)O)cc(S(=O)(=O)NC3CC3)c2)cc1`, for which the INHIBITION is 84.9%.
For `c1ncn(CC2CN(CCCOc3ccc4c(c3)OCO4)CCO2)n1` (centres undefined) the value was 36.1%; for `Cc1c(Br)cccc1S(=O)(=O)NCc1ccnn1C`, 37.1%; for `Cc1nnsc1C(=O)NCCn1ccc(-c2ccncc2)n1`, 61.5%.
Take `COc1ccc(CN2CCC3(CCCN(C)C3=O)C2)c(OC)c1C` (centres undefined): the INHIBITION amounted to 5.75%.
As to `Cc1nc(-c2nnc[nH]2)sc1C(=O)N1CCCC1c1ccsc1` (centres undefined), the INHIBITION was 72.5%.
For `COCC(=O)N1CCC2(C1)c1ccccc1S(=O)(=O)N2CC1CC1` (centres undefined) the value was 17.6%; for `Cc1ccc(N2CC[C@H](OCC3CC3)[C@@H]2Cc2cccnc2)nn1`, 42.4%; for `O=C(O)c1ccccc1CN1CCCC(Cc2ccn[nH]2)C1` (centres undefined), 7.721%.
Take `O=C([C@@H]1CCO[C@@H]2CCN(CC3CCOCC3)C[C@H]21)N1CCCO1`: the INHIBITION is given as 34.4%.
For `Cc1ccc(NC2CCN(C(=O)c3ccc(Cl)cc3F)CC2)nn1` the value was 37.9%; for `CC(Cn1cccn1)NC(=O)N1CCCN(Cc2cccs2)CC1` (centres undefined), 14.4%.
The same measure for `COCCN1CCC(CN(Cc2ccncc2)C2CCCCC2)CC1`: -32.1%; for `Fc1ccc(CN2CCO[C@H]3[C@H](OCC4CC4)CC[C@@H]32)cc1`: -30.8%; for `O[C@@H]1CC(CNCc2ccc(F)cc2)(COc2cccnc2)C[C@@H]1O` (some centres undefined): 38.1%.
The same measure for `CN(C)[C@@H]1CCN(S(=O)(=O)c2cn(C)cn2)[C@H]1Cc1cccnc1`: 33%.
For the compound `CC(C)c1nc(N2CCC(N3CCSCC3)CC2)c2cnn(C)c2n1`, the INHIBITION stood at 21.1%.
For `Cc1nc(CN2CC(CO)Oc3ccccc32)sc1C` (centres undefined) the value was -10.3%; for `COc1ccccc1C1(CNCc2cccc(C#N)c2)CCOCC1`, 20.9%.
Consider `CC(=O)NCC[C@H]1CC(C)(C)Oc2ccccc21`, for which the INHIBITION is 18.9%.
In the case of `O=C([C@H]1CN(Cc2ccccc2F)C[C@H]2OCC[C@@H]12)N1CCCO1`, the INHIBITION is listed as 61.9%.
The same measure for `O=C(O)[C@]12CCCN(C3CCOC3)C[C@H]1CN(c1nncs1)C2` (some centres undefined): 4.98%; for `OCc1ccc(CN(CCCn2ccnc2)Cc2ccncc2)o1`: 42.1%.
The same measure for `CCO[C@H]1CO[C@@]2(CCCN(S(=O)(=O)c3cccnc3)C2)C1`: 34.6%; for `O=C(c1ccco1)N1CC[C@@H]2CN(C3CCOCC3)CCO[C@@H]2C1`: 22.2%; for `CCn1cc(CN2CCC(CCC(=O)Nc3ccccc3Cl)CC2)cn1`: 49.5%.
For `Cc1cc(N2CCN(CCO)CC2)nc(-c2ccncc2)n1` the value was 30%; for `CC(C)n1nccc1CN1Cc2nccn2CC1c1ccccc1` (centres undefined), 7.39%; for `Cc1cccnc1NC(=O)N(CCO)Cc1ccsc1`, -6.75%.
With `CCCn1cc(S(=O)(=O)N[C@H]2CN(CCO)C[C@@H]2C2CC2)cn1`, the INHIBITION turned out to be 92.1%.
Regarding `CCOc1cccc(CCNC(=O)Cc2cccc(O)c2)n1`, the INHIBITION is reported as 37.2%.
For `Cc1cc2c(N3CCCC(OCc4cccnc4)C3)ncnc2s1` (centres undefined) the value was 85.2%; for `COc1cccc(CNC(Cc2cccs2)c2nc(C)c(C)s2)c1OC` (centres undefined), 42.4%.
The same measure for `Cc1nc(NC(=O)c2c(-n3cnnn3)sc3c2CCCC3)sc1C`: 93.7%.
Turning to `CN(C(=O)NCCN1CCOCC1)C1CCN(c2ccccc2)C1=O` (centres undefined), the INHIBITION worked out at 13.375%.
Take `Cc1cc(NCc2cn(C)nc2-c2cccnc2)n(C)n1`: the INHIBITION was -17.1%.
In the case of `CS(=O)(=O)N1CCN(c2ccnc(N3CCCCC3)n2)CC1`, the INHIBITION is recorded as 58.5%.
The same measure for `O=C(O)c1cc(S(=O)(=O)Nc2cc(Cl)ccc2F)cc2c1OCCO2`: 27.6%; for `Cc1ccc(NC2CCN(C(=O)COc3cccc(F)c3)CC2)nn1`: 4.52%; for `Cc1cc(NC(=O)N2CCOCC2)nn1-c1ccccc1Cl`: 33.4%.
`Cc1noc(-c2cccnc2N(C)Cc2ccc([S+](C)[O-])cc2)n1` (centres undefined): the INHIBITION amounted to 79.9%.
For `O=c1[nH]c2ccccc2cc1CNCCCN1CCOCC1` the value was 36.4%.
For `Cc1ncsc1CN1C[C@H](C(=O)NCC2CC2)[C@@H]2CCO[C@@H]2C1` the value was 24.9%; for `CNc1nc2c(s1)C(c1c(F)cccc1Cl)CC(=O)N2` (centres undefined), 3.95%.
`Cc1cnn(CC2CCCCN2CCS(C)(=O)=O)c1` (centres undefined): the INHIBITION was determined as 17.4%.
For `Cc1c(C(=O)O)cnn1-c1ccc(-c2nc(C(C)C)no2)cn1` the value was -44.7%.
For `Cc1c(C)n(Cc2ccccn2)c2nc3c(c(N)c12)CCCC3` the value was 58.4%; for `CCc1nnc(S(=O)(=O)Cc2cc(Cl)c3c(c2)OCO3)n1C`, 24.8%; for `CCCc1noc(CNc2cc(C[S+](C)[O-])ccc2Cl)n1` (centres undefined), 30.9%.
For `CCc1nnc(CN(CC)C(=O)C2CC(=O)N(C(C)(C)C)C2)o1` (centres undefined) the value was 35.8%; for `Cc1cnccc1-c1cnn(CCNC(=O)c2ccncc2)c1C1CC1`, 48%.
As to `NC(=O)NC(=O)CNC1(c2ccc(Cl)cc2)CCC1`, the INHIBITION was -24.2%.
